The list is not random: actives were taken first. Their share in the collection is about 1.4%.
Mtb MbtI inh: blocks the Mycobacterium tuberculosis siderophore enzyme MbtI; P9WFX0; purified MbtI enzyme, fluorescence intensity read-out; inhibition, % (test concentration not listed); actives 0.89% (n = 100,000); AID 493033; in the data active means inhibition mostly above about 56%, no sharp cut-off; inactive means mostly below about 77%
AID504770: E. coli YBA685 growth inhibition, screen for V. cholerae RctB inhibitors. E. coli YBA685 rctB-dependent plasmid, OD600 growth, 3 h; hits give low values. z-score (test concentration not listed). actives 0.27% (n = 130,000). AID 504770; in the data active means z-score below about -2, passing the limit was not always enough
Polio RdRp inh: inhibitors of poliovirus RNA polymerase binding and polymerization; poliovirus polymerase elongation, fluorescence polarization; hits give low values; % elongation, % (compound at 16.7 µg/mL); P03300; AID 588519; actives 0.66% (n = 150,000); in the data active means % elongation below about 90%
MenB inh: blocks the Mycobacterium tuberculosis MenB enzyme; MenB enzyme assay, absorbance read-out; inhibition, % (concentration not given with the values); AID 540299; actives 0.43% (n = 100,000); in the data active means inhibition above about 21%, passing the limit was not always enough
Target sequence (P9WNP5 whole entry, looked up): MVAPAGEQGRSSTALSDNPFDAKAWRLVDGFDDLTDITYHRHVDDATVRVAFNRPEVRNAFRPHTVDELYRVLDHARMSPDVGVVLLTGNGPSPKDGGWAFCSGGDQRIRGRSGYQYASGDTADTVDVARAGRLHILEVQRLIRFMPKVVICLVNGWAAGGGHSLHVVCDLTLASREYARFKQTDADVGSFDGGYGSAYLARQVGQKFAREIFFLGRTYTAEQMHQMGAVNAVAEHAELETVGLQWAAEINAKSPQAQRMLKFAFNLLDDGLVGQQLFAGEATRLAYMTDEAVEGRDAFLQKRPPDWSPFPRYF
Numbers without * were called inactive; i = inactive; nt = no result shown.

SMILES	Mtb MbtI inh	AID504770	Polio RdRp inh	MenB inh
CCN(CC)c1nc2n(c(=S)n1)CCS2	-1.9	0.9	102.0	30.3*
CCC(N)C(=O)c1ccc(Cl)cc1 (stereo not given)	3.2	-0.45	101.0	32.3*
Cc1ccc(C(=O)OCC(=O)Nc2c(F)c(F)c(F)c(F)c2F)s1	-7.4	-0.85	102.0	nt
NC(=O)c1ccsc1NC(=O)c1ccc2ncsc2c1	nt	0.35	nt	nt
Cc1ccc(S(=O)(=O)N2CCN(Cn3nc(Nc4ccccc4F)sc3=S)CC2)cc1	94.5*	-0.55	102.0	4.3
Cn1nc(C2CC2)cc1C(=O)O	2.2	-0.35	102.0	30.4*
O=C(O)c1ccccc1C(=O)N(Cc1cccnc1)Cc1ccc(Cl)cc1Cl	nt	0.05	nt	nt
COC(=O)c1c(-c2cccs2)csc1NC(=O)c1ccc(Cl)cc1	nt	nt	67.0*	nt
CN1/C(=C/C=C(C#N)C#N)C=Cc2ccccc21	-7.2	-0.8	104.0	-13.3
COC(=O)c1c(O)cc(=O)[nH]c1N	-3.5	0.15	99.0	-24.0
O=C1c2ccccc2C(=O)N1Cc1ccco1	0.7	0.25	103.0	-6.8
c1ccc(CN2CCN(Cc3ccccc3)CC2)cc1	nt	2.55	nt	nt
N#Cc1c(N)ncc2c1CCCC2	i	-1.1	94.0	-29.0
O=c1c(=Nc2ccccc2O)c(=O)c2ccccc12	nt	-0.9	95.0	-8.1
CCS(=O)c1ccccc1C(=O)NCc1ccc(F)cc1 (stereo not given)	86.5*	0	99.0	4.0
O=C(O)c1cc2c(cn1)[nH]c1ccccc12	116.2	-3.5*	106.0	-0.2
CCn1cc(C(=O)O)c(=O)c2cc3c(cc21)OCO3	-1.4	-3.75*	102.0	-7.3
Cc1cccc(N=Nc2c(C)[nH]n(C(N)=S)c2=O)c1	-11.0	-0.2	99.0	-41.3
N#CCOC(=O)c1ccc(-c2cc(=O)c3ccccc3o2)cc1	nt	-0.2	nt	nt
CCn1nc(C(=O)Nc2ccc(F)cc2C)c2ccccc2c1=O	3.5	-0.05	96.0	11.9
O=C1C=CC(=O)N1c1ccccc1F	99.8*	-4.65*	104.0	-19.9
COc1ccc(-c2ccc(CNCCN3CCOCC3)o2)cc1Cl	2.8	-0.25	99.0	32.7*
O=C1c2ccccc2-c2n[nH]c(=S)nc21	27.4	-2.6*	76.0*	i
CN(C)Cc1nc2ccccc2c(=O)n1CC#N	4.9	1.25	113.0	9.0
CCOc1ccc(-c2cnc(N)s2)cc1	nt	-0.7	62.0*	-1.0
SMILES	Mtb MbtI inh	AID504770	Polio RdRp inh	MenB inh
COc1cc(SC)ccc1C(=O)N(C)C1CCN(C)CC1	2.3	-0.15	-3.0*	-9.3
O=C(COc1ccccc1)Nc1sc2c(c1C(=O)Nc1ccccc1Cl)CCCCC2	nt	nt	102.0	nt
O=C(CSc1ccccc1)N1c2ccccc2Sc2ccccc21	-5.5	0.4	83.0*	-13.9
O=C1CSc2nnc(C3COc4ccccc4O3)n2N1 (stereo not given)	85.0*	0.5	95.0	-54.8
CCn1c(C2CC2)n[nH]c1=S	87.1*	0.55	nt	-15.3
CCCN=c1ssc(=O)n1CCC	66.8*	-1.5	91.0	0.4
O=C1COc2ccc(-c3cc(-c4ccccc4)c4c(n3)-c3ccccc3OC4)cc2N1	nt	nt	109.0	nt
CC(=O)N(c1ccc(Cl)cc1)C1C=CS(=O)(=O)C1 (stereo not given)	nt	-2.5*	nt	nt
Cc1ccc2nc(NCc3ccccc3)[nH]c2c1	-11.4	-2.2*	102.0	4.2
OCC#CCSc1nc2ccccc2o1	3.1	0.95	101.0	38.6*
Cc1ccc(S(=O)(=O)Nc2c(C#N)c3nc4ccccc4nc3n2Cc2ccccc2)cc1	-22.1	0.25	73.0*	-33.5
COc1ccc2c(c1)C1(NNc3ccccc3O1)C(=O)N2 (stereo not given)	61.5	-10.7*	120.0	-132.7
O=c1onc(-c2cccs2)n1Cc1ccc(F)cc1Cl	-7.9	-1.35	102.0	-11.5
COc1ccc(CCNC(=O)Cn2cnc3c(cnn3-c3ccccc3)c2=O)cc1OC	nt	-3.6*	nt	nt
CN1CCN(S(=O)(=O)c2ccc3oc(=O)c4ncn(C)c4c3c2)CC1	-178.9	-2.35*	102.0	-6.4
